Assay [1] is described as follows: qHTS assay for small molecule agonists of the p53 signaling pathway (AID 651631; calls by dose curve; further: nearly all actives have a fitted effect of over 15% in size). The gist of the method: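 HCT-116 cells carrying a beta-lactamase reporter under p53 response elements were dosed with compound for 16 h at 37 °C. LiveBLAzer B/G FRET substrate was then added for 2 h at room temperature, and fluorescence intensity was read to detect pathway agonism.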
Background: qHTS replaces the single test concentration by a dilution series.

Assay [2] in a line: qHTS assay for small molecules that induce genotoxicity in human embryonic kidney cells expressing luciferase-tagged ATAD5 (AID 651632). Further: nearly all actives have a fitted effect of over 15% in size. The gist of the method:
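ATAD5-luc HEK293T, 2,000 cells/well; cpd or DMSO pin-transferred; 16 hr, 37C/5% CO2; Amplite 30 min RT; luminescence.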

Assay [3] can be described thus: qHTS assay for small molecules that induce genotoxicity in human embryonic kidney cells expressing luciferase-tagged ATAD5 - cell viability (AID 651634; calls by dose curve; further: nearly all actives have a fitted effect of over 25% in size). In short, it runs like this: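 Fluorescence from CellTiter-Fluor, reporting protease activity within live cells, served as the viability read-out. HEK293T cells carrying luciferase-tagged ATAD5 had been treated with compound for 15.5 hr at 37C.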

The nature of assay [4]: qHTS assay for small molecule disruptors of the mitochondrial membrane potential - cell viability (AID 720634; calls by dose curve;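 further: human HepG2 liver cancer cells; series mostly up to about 83 µM; nearly all actives have a fitted effect of over 20% in size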). In short, it runs like this: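 Cells: HepG2, 2,000/well, attached overnight. Compound 1 hr, 37 C/5% CO2. +m-MPI dye, +CellTiter-Glo 30 min RT. Readout: luminescence (ATP).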
The nature of assay [5]: qHTS assay for small molecule disruptors of the mitochondrial membrane potential (AID 720635). Further: potency means the concentration at half of the fitted maximal effect. In short, it runs like this: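 HepG2 cells exposed to compound 1 hr at 37C, then Mito-MPS dye 30 min. Ratio read of aggregate (540/590 nm) versus monomer (490/535 nm) fluorescence.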
A short description of assay [6]: qHTS assay to test for compound auto fluorescence at 590 nm (red) in HepG2 cells (AID 720674). The gist of the method:
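Fluorescence at 590 nm emission following 540 nm excitation was recorded from HepG2 wells one hour after compound transfer, with DMSO-only wells as vehicle and Rose Bengal sodium equivalency as the scale.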

Assay [7] is described as follows: qHTS assay to test for compound auto fluorescence at 535 nm (green) in HepG2 cells (AID 720675).
Assay [8] is described as follows: qHTS assay to test for compound auto fluorescence at 460 nm (blue) in HEK293 cells (AID 720678). The gist of the method:
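Measured: blue fluorescence (Ex 405/Em 460 nm) of compound-treated HEK293 cells, incubated overnight at 37C with 5% CO2 and scaled to triamterene equivalents.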

The nature of assay [9]: qHTS assay to test for compound auto fluorescence at 590 nm (red) in HEK293 cells (AID 720679). In short, it runs like this:
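Using HEK293 cells at 2,000 per well, the screen added 23 nL of each compound after cell attachment and incubated overnight (37C, 5% CO2). The plate reader then captured red-label fluorescence, Ex/Em 540/590nm.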

The nature of assay [10]: qHTS assay for small molecule agonists of the p53 signaling pathway - cell viability (AID 651633; calls by dose curve;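 further: p53RE-bla HCT reporter cells with a stable beta-lactamase p53 reporter; series mostly up to about 83 µM; nearly all actives have a fitted effect of over 30% in size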). The gist of the method: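 p53RE-bla cells were treated with compound for 16 hours at 37 C. Cytotoxicity was then measured as CellTiter-Glo luminescence after 30 min at room temperature.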

Several values for one entry are separate records, joined by “and”; a condition that tells them apart may be missing. Identical values can stand only once. Results filed as inconclusive are left out. Some compounds were tested as several samples or in several runs, with calls that do not always agree. Activity calls are given as the source filed them. Unless noted, the call rests on the fitted dose curve; in most records, active means well fitted curve in the direction sought with a large enough effect in the repeat runs; inconclusive means weak or mixed curves; inactive means no such curve, though single readings can be large; an effect the other way counts as inactive or inconclusive.

As for `C=C(CC(=O)O)C(=O)O`, the Potency result in assay [1], in assay [2], in assay [3], in [4], in assay [5] and in assay [8] was “inactive” in each case. Also, the outcome in assay [6], in [7] and in [9] was inactive.

`COc1ccccc1[N+](=O)[O-]`: the Potency result in [1], in assay [2], in assay [3], in [4], in assay [5] and in assay [8] was “inactive” throughout. In addition, the outcome in assay [6], in assay [7] and in assay [9] was inactive.

In the case of `OCC(O)CS` (stereo not given), the Potency entry in assay [1], in assay [2], in assay [3], in [4] and in [8] was “inactive” throughout. The outcome in [7] and in [9] was inactive.

For the compound `COC(=O)CCCCC(=O)OC`, the Potency entry in assay [1], in assay [2], in [3], in assay [4], in [5] and in assay [8] was “inactive” throughout. For the same compound, the call in assay [6], in assay [7] and in assay [9] was inactive.

For the compound `Cc1ccc([N+](=O)[O-])cc1N`, the Potency entry in assay [1], in assay [2], in assay [10], in assay [4], in assay [5] and in [8] was “inactive” throughout. In addition, the result in assay [7] and in [9] was inactive.

With `CCCCCCCCO`, the Potency entry in assay [1], in assay [2], in assay [3], in [4], in assay [5] and in assay [8] was “inactive” throughout. In addition, the outcome in assay [6], in assay [7] and in assay [9] was inactive.

For `C=CC(C)(C)C`, the Potency entry in assay [1], in assay [2], in assay [10], in [4] and in [8] was “inactive” in each case. Besides, the compound was called inactive in [6], in assay [7] and in assay [9].

With `C[Si](C)(C)N[Si](C)(C)C`, the Potency entry in [1], in assay [2], in assay [4], in [5] and in assay [8] was “inactive” each time. Besides, the call in [6], in [7] and in assay [9] was inactive.

Consider `NC(N)=S`, for which the Potency entry in assay [1], in [2], in assay [3], in [4], in assay [5] and in assay [8] was “inactive” each time. Further, the result in assay [6], in assay [7] and in assay [9] was inactive.

Take `CCc1cccc(CC)c1N`: the Potency result in assay [1], in [2], in assay [3], in [4], in [5] and in [8] was “inactive” each time. Besides, the call in assay [6], in assay [7] and in assay [9] was inactive.

Regarding `O=C1C(N(CO)C(=O)NCO)N(CO)C(=O)N1CO` (stereo not given), the Potency entry in assay [1], in assay [2], in assay [10], in [4], in assay [5] and in assay [8] was “inactive” each time. The compound was called inactive in assay [7] and in assay [9].

`CCOC(=O)c1ccc(O)cc1`: the Potency result in [1], in assay [2], in assay [3], in assay [4] and in assay [8] was “inactive” throughout. Further, the Potency result in assay [5] was “inactive and 21.7 µM (active)”. Further, the compound was classed as inactive in [6], in [7] and in [9].

Turning to `O=C1O[C@H]([C@H](O)CO)C(O)=C1O`, the Potency result in assay [1], in assay [2], in assay [3], in assay [4], in assay [5] and in assay [8] was “inactive” throughout. Also, the result in assay [6], in [7] and in [9] was inactive.

Turning to `CCn1cc(C(=O)O)c(=O)c2cc3c(cc21)OCO3`, the Potency entry in assay [1], in [2], in [10], in assay [4], in assay [5] and in [8] was “inactive” in each case. Moreover, the compound was classed as inactive in assay [7] and in assay [9].

Take `O=C(Cl)c1ccc(C(=O)Cl)cc1`: the Potency entry in [1], in assay [2], in assay [10], in assay [4], in [5] and in assay [8] was “inactive” in each case. Further, the result in assay [6], in assay [7] and in [9] was inactive.

`COc1ccc(N)c(OC)c1`: the Potency result in assay [1], in assay [2], in [10], in assay [4] and in [8] was “inactive” in each case. Moreover, the Potency in [5] was 54.5 µM (active). Further, the compound was classed as inactive in assay [7] and in assay [9].

Turning to `COc1ccc([C@@H]2CC(=O)c3c(O)cc(O[C@@H]4O[C@H](CO[C@@H]5O[C@@H](C)[C@H](O)[C@@H](O)[C@H]5O)[C@@H](O)[C@H](O)[C@H]4O)cc3O2)cc1OC`, the Potency entry in assay [1], in assay [2], in assay [10], in assay [4], in assay [5] and in assay [8] was “inactive” each time. For the same compound, the outcome in [7] and in assay [9] was inactive.

`CC(=O)OCCC(C)C`: the Potency entry in assay [1], in assay [2], in [3], in assay [4], in assay [5] and in assay [8] was “inactive” each time. For the same compound, the compound was called inactive in [7] and in assay [9].

Regarding `NC(=O)NC(N)=O`, the Potency entry in assay [1], in assay [2], in [3], in [4], in [5] and in assay [8] was “inactive” throughout. For the same compound, the call in [6], in assay [7] and in assay [9] was inactive.

Turning to `Cc1ccncc1`, the Potency entry in [1], in assay [2], in assay [3], in assay [4], in assay [5] and in [8] was “inactive” throughout. In addition, the call in assay [6], in assay [7] and in assay [9] was inactive.

Consider `CCCCCCCCC(=O)O`, for which the Potency result in assay [1], in assay [2], in assay [10], in assay [4], in assay [5] and in assay [8] was “inactive” in each case. Also, the call in assay [7] and in assay [9] was inactive.

As for `COC(=O)/C=C\C(=O)OC`, the Potency result in [1], in assay [2], in [3], in assay [4] and in assay [8] was “inactive” each time. The compound was called inactive in assay [6], in assay [7] and in assay [9].

With `CC1(C)[C@@H](O[C@H]2O[C@H](C(=O)O)[C@@H](O)[C@H](O)[C@H]2O[C@@H]2O[C@H](C(=O)O)[C@@H](O)[C@H](O)[C@H]2O)CC[C@]2(C)[C@H]3C(=O)C=C4[C@@H]5C[C@@](C)(C(=O)O)CC[C@]5(C)CC[C@@]4(C)[C@]3(C)CC[C@@H]12`, the Potency result in assay [1], in assay [2], in assay [3], in [4], in assay [5] and in assay [8] was “inactive” in each case. For the same compound, the outcome in [6], in [7] and in assay [9] was inactive.

Take `OCCOCCOCCOCCOCCO`: the Potency result in assay [1], in [10], in [4], in [5] and in assay [8] was “inactive” throughout. The call in assay [6], in assay [7] and in assay [9] was inactive.

Turning to `OC[C@H]1O[C@@H](Oc2ccc(O)cc2)[C@H](O)[C@@H](O)[C@@H]1O`, the Potency result in [1], in assay [2], in [4], in assay [5] and in assay [8] was “inactive” each time. The call in assay [6], in [7] and in assay [9] was inactive.

In the case of `C1CCCNCC1`, the Potency entry in [2], in [3], in assay [4], in assay [5] and in assay [8] was “inactive” each time. The compound was called inactive in assay [7] and in assay [9].

In the case of `CCCCCCC(=O)O`, the Potency entry in assay [1], in [2], in assay [4], in assay [5] and in assay [8] was “inactive” in each case. In addition, the compound was called inactive in assay [6], in assay [7] and in assay [9].

For the compound `CC(COCC(C)OC(=O)c1ccccc1)OC(=O)c1ccccc1` (stereo not given), the Potency entry in [2], in [3], in assay [4], in assay [5] and in assay [8] was “inactive” throughout. Moreover, the compound was classed as inactive in assay [6], in assay [7] and in [9].

For `CS(=O)(=O)c1ccc(Cl)cc1`, the Potency result in assay [4], in assay [5] and in assay [8] was “inactive” each time. Further, the outcome in assay [6], in assay [7] and in assay [9] was inactive.

The values above are taken from PubChem BioAssay (Tox21).
